Consider 30 compounds from ChEMBL document CHEMBL1157539, “Thousands of chemical starting points for antimalarial lead identification” (Nature, 2010).

What all share (format): functional
In assay [1] the test system is Plasmodium falciparum. Kind of assay: GSK_TCMDC: Inhibition of Plasmodium falciparum 3D7 in whole red blood cells, using parasite LDH activity as an index of growth. Test compounds present at 2uM.
For assay [2], the system named is Plasmodium falciparum. Kind of assay: GSK_TCMDC: Inhibition of Plasmodium falciparum Dd2 in whole red blood cells, using parasite LDH activity as an index of growth. Test compounds present at 2uM.
The next assay relates to HepG2. As to the kind of experiment: GSK_TCMDC: Percent inhibition of human HepG2 cell line. Test compounds present at 10uM.

Take `Cl.O=S(=O)(Nc1cc2c(cc1O)CCNCC2)c1ccc(-c2ccc(Cl)cc2)cc1`: the results for the Inhibition with Plasmodium falciparum [1], with Plasmodium falciparum [2] and in the assay on HepG2 were 99%, 0% and 10%, respectively.

Regarding `O=C(Nc1cccc(CN2CCCN(Cc3ccc(O)cc3)CC2)c1)c1ccc(Br)cc1.O=C(O)C(F)(F)F`, the Inhibition (in general, the relative decrease from the control value, in per cent) with Plasmodium falciparum [1] is given as 94%; with Plasmodium falciparum [2] it was 54%; with HepG2, 19%.

With `CN1CCN(CCCN(Cc2csc(-c3ccc(CNCc4ccccc4)cc3)n2)C(=O)Nc2cc(Cl)cc(Cl)c2)CC1.O=C(O)C(F)(F)F`, the Inhibition was found to be 100% in the assay with Plasmodium falciparum [1], 45% with Plasmodium falciparum [2] and 34% with HepG2.

On to `CCn1cc(CN2C(=O)C(c3ccccc3)(c3ccccc3)N=C2N)cn1.O=CO`, for which the Inhibition with Plasmodium falciparum [1] is on record as 95%; in the assay on Plasmodium falciparum [2], 60%; in the assay with HepG2, 7%.

In the case of `COC(=O)c1ccccc1COc1ccc(CC2(NC(=O)[C@H](Nc3ccc(C#N)c4ccccc34)C(C)(C)C)CCCC2)cc1`, the Inhibition in the assay on Plasmodium falciparum [1] turned out to be 95%; in the assay on Plasmodium falciparum [2], 82%; in the assay with HepG2, 1%.

In the case of `CCCCCN1CCC(NS(=O)(=O)c2cccc(C(=O)Nc3ccc(C(F)(F)F)cc3)c2)C1.O=C(O)C(F)(F)F` (stereo not given), the Inhibition in the assay on Plasmodium falciparum [1] is 95%; with Plasmodium falciparum [2], 5%; in the assay with HepG2, 45%.

Turning to `CS(=O)(=O)c1ccc(-c2cnc(N)c(-c3ccc(O)cc3)c2)cc1`, the Inhibition was 84% with Plasmodium falciparum [1], 94% in the assay on Plasmodium falciparum [2] and 38% with HepG2.

Regarding `FC(F)(F)c1ccc2[nH]c(-c3ccc(-c4cccc(CNCCc5ccncc5)c4)s3)nc2c1.O=C(O)C(F)(F)F`, the Inhibition in the assay with Plasmodium falciparum [1] came to 100%; in the assay on Plasmodium falciparum [2], 95%; with HepG2, 20%.

As for `CC(O)C1CCCCN1C(=O)c1cccc(-c2ccc(-c3nc4cc(F)ccc4[nH]3)cc2)c1` (stereo not given), the Inhibition in the assay with Plasmodium falciparum [1] is on record as 100%; in the assay with Plasmodium falciparum [2], 99%; with HepG2 it was 46%.

In the case of `CC(Nc1ncc(-c2ccsc2)c(-c2nccs2)n1)c1ccc2c(c1)OCCO2` (stereo not given), the figures for the Inhibition in the assay with Plasmodium falciparum [1], in the assay on Plasmodium falciparum [2] and in the assay on HepG2 were 81%, 66% and 14%, respectively.

For the compound `N#Cc1ccccc1Sc1ccccc1C(=O)Nc1ccc2ccccc2n1`, the Inhibition in the assay with Plasmodium falciparum [1] was found to be 92%; in the assay with Plasmodium falciparum [2] it was 85%; in the assay with HepG2 it was 0%.

With `O=C(Nc1ccc(Cl)cc1)c1cccc(S(=O)(=O)NC2CCN(CC3CCCCC3)C2)c1.O=C(O)C(F)(F)F` (stereo not given), the Inhibition in the assay on Plasmodium falciparum [1] amounted to 90%; with Plasmodium falciparum [2], 41%; in the assay on HepG2, 80%.

For `CCc1ccc(C2CCN(CCCCNC(=O)c3ccc(NC(=O)c4ccc(Cl)cc4)cc3)CC2)c(OC)c1`, the Inhibition in the assay on Plasmodium falciparum [1] is listed as 100%; in the assay on Plasmodium falciparum [2], 80%; in the assay on HepG2, 26%.

For the compound `O=C(NCCc1ccccc1)N(Cc1ccccc1-c1cccc(CNCc2ccc3c(c2)OCO3)c1)C1CCN(Cc2ccccc2)CC1.O=C(O)C(F)(F)F`, the Inhibition in the assay on Plasmodium falciparum [1] was determined as 93%; in the assay with Plasmodium falciparum [2] it was 77%; with HepG2, 29%.

As for `Cc1cc(-c2cccc(CNC3CCN(C)CC3)c2)ccc1S(=O)(=O)NCCc1ccccn1.O=C(O)C(F)(F)F`, the Inhibition with Plasmodium falciparum [1] was determined as 97%; in the assay with Plasmodium falciparum [2], 72%; with HepG2, 22%.

Take `O=C(NCc1ccc(Cl)c(Cl)c1)[C@H]1CNCCN1C(=O)c1ccccc1.O=C(O)C(F)(F)F`: the Inhibition was found to be 97% in the assay on Plasmodium falciparum [1], 4% in the assay with Plasmodium falciparum [2] and 0% in the assay on HepG2.

Turning to `COc1ccc2nccc([C@@H](O)CN3CCC(NC(=O)c4nc(Cl)c(Cl)c(N)c4Cl)CC3)c2c1.CS(=O)(=O)O`, the Inhibition worked out at 87% in the assay on Plasmodium falciparum [1], 17% in the assay on Plasmodium falciparum [2] and 16% with HepG2.

Take `COc1cc2nc(N(C)Cc3cccc(I)c3)nc(N)c2cc1OC`: the Inhibition with Plasmodium falciparum [1] came out at 100%; in the assay with Plasmodium falciparum [2] it was 88%; with HepG2, 7%.

For `O=C(NC1CCN(Cc2ccccc2)CC1)c1ccc2c(=O)n(Cc3ccc(Cl)cc3)c(=S)[nH]c2c1`, the Inhibition is recorded as 100% with Plasmodium falciparum [1], 100% in the assay with Plasmodium falciparum [2] and 16% with HepG2.

For `Fc1cccc(C=NN=c2cc[nH]c3ccc(C(F)(F)F)cc23)c1`, the Inhibition came to 100% in the assay with Plasmodium falciparum [1], 97% in the assay with Plasmodium falciparum [2] and 0% in the assay on HepG2.

Consider `COc1ccc(Cl)cc1N1CCN(CCCNC(=O)c2ccc(-c3nc4cc(Cl)c(Cl)cc4[nH]3)c(C)c2)CC1`, for which the Inhibition in the assay on Plasmodium falciparum [1] was 100%; in the assay with Plasmodium falciparum [2] it was 0%; with HepG2 it was 4%.

Turning to `Cc1cccc2nc(-c3ccc(-c4cccc(C(=O)N5CCCCC5C(C)O)c4)s3)[nH]c12` (stereo not given), the Inhibition is 100% with Plasmodium falciparum [1], 53% in the assay on Plasmodium falciparum [2] and 27% in the assay with HepG2.

Turning to `COc1cc2nc(-c3ccccc3)nc(N3CCN(C(=O)c4ccco4)CC3)c2cc1OC`, the Inhibition with Plasmodium falciparum [1] is reported as 89%; with Plasmodium falciparum [2], 87%; in the assay on HepG2, 0%.

As to `NC(=O)Nc1ccc2c(Nc3ccc(OCc4ccccc4)cc3)ncnc2c1`, the values for the Inhibition in the assay with Plasmodium falciparum [1], with Plasmodium falciparum [2] and in the assay with HepG2 were 84%, 20% and 0%, respectively.

`Cc1nc(N)nc(N)c1-c1ccc(Br)c([N+](=O)[O-])c1`: the Inhibition in the assay on Plasmodium falciparum [1] was 95%; in the assay with Plasmodium falciparum [2] it was 2%; in the assay on HepG2, 64%.

With `CC1(C)N=C(NC(=O)Nc2ccc([N+](=O)[O-])cc2)N=C(N)N1OCc1cccc2ccccc12`, the Inhibition is given as 97% with Plasmodium falciparum [1], 21% in the assay on Plasmodium falciparum [2] and 35% with HepG2.

Consider `Cc1cc2ncn(-c3nccc(NCc4cccnc4)n3)c2cc1C.O=C(O)C(F)(F)F`, for which the Inhibition with Plasmodium falciparum [1] amounted to 99%; in the assay on Plasmodium falciparum [2], 98%; with HepG2, 0%.

As for `Cn1c(=O)c2cc(C(=O)NCCCN3CCCCCC3)sc2c2ccccc21`, the Inhibition in the assay on Plasmodium falciparum [1] came to 99%; with Plasmodium falciparum [2], 99%; in the assay on HepG2, 32%.

Consider `Cc1[nH]c(C)c(-c2ccc(OCCCCSc3ccncc3)cc2)c(=O)c1Br`, for which the Inhibition in the assay on Plasmodium falciparum [1] is on record as 97%; in the assay on Plasmodium falciparum [2], 97%; with HepG2 it was 0%.

With `CCCc1cc(OC)c(CC2c3cc(O)c(C)cc3CCN2C)cc1OC.Cl` (stereo not given), the Inhibition is on record as 99% with Plasmodium falciparum [1], 89% in the assay on Plasmodium falciparum [2] and 32% in the assay with HepG2.
